Source: PubChem BioAssay AID1159580 (chemical genetic matrix, 2015)
Values joined by “and” are separate entries in the source; they are usually repeats but may differ in a detail not shown here. Equal entries are not always repeated. The campaign covered roughly 5,500 compounds. About 2,000 (36%) were called active. Inconclusive results (about 18%) are left out. Rule as the data show it: active = normalized growth mostly below about 0.91 (no sharp cut-off); inconclusive = no clear call, values can overlap the other calls; inactive = mostly above about 0.92. The list shows a part of the results.

Experiment: chemical genetic growth profiling, strain panel (AID 1159580);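 also: tested at 20 µM; growth read once vehicle control cultures reached saturation at 30 °C; 1 = growth at the plate median or of vehicle wells; lower values mean less growth of the strain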
Conditions: S. cerevisiae deletion strains, growth OD

Measured: normalized growth

CC1(C)S[C@@H]2[C@H](NC(=O)[C@H](N)c3ccccc3)C(=O)N2[C@H]1C(=O)O
inactive: locus YAL021C, strain ccr4, stronger effect = lower value 0.98 | locus YAL026C, strain drs2, stronger effect = lower value 0.971 | locus YAL030W, strain snc1, stronger effect = lower value 0.987 | locus YBL061C, strain skt5, stronger effect = lower value 0.973 | locus YBR009C, strain hhf1, stronger effect = lower value 1 | locus YBR021W, strain FUR4, stronger effect = lower value 1.01 | locus YBR023C, strain chs3, stronger effect = lower value 0.967 | locus YBR171W, strain sec66, stronger effect = lower value 0.977 | locus YBR229C, strain ROT2, stronger effect = lower value 1.01 | locus YBR231C, strain swc5, stronger effect = lower value 0.999 | locus YBR279W, strain paf1, stronger effect = lower value 0.954 | locus YCL011C, strain gbp2, stronger effect = lower value 0.95 | locus YCL016C, strain dcc1, stronger effect = lower value 0.942 | locus YCL029C, strain bik1, stronger effect = lower value 0.998 | locus YCL061C, strain MRC1, stronger effect = lower value 0.973 | locus YCL069W, strain vba3, stronger effect = lower value 0.98 | locus YCR088W, strain abp1, stronger effect = lower value 0.975 | locus YDL005C, strain med2, stronger effect = lower value 0.979 | locus YDL035C, strain GPR1, stronger effect = lower value 1.02 | locus YDL040C, strain nat1, stronger effect = lower value 0.971 | locus YDL074C, strain BRE1, stronger effect = lower value 1.01 | locus YDL101C, strain DUN1, stronger effect = lower value 1.01 | locus YDL134C, strain PPH21, stronger effect = lower value 1.01 | locus YDL185W, strain tfp1, stronger effect = lower value 1 | locus YDL192W, strain arf1, stronger effect = lower value 1.03 | locus YDR001C, strain nth1, stronger effect = lower value 0.971 | locus YDR069C, strain doa4, stronger effect = lower value 0.965 | locus YDR101C, strain arx1, stronger effect = lower value 1.01 | locus YDR137W, strain rgp1, stronger effect = lower value 0.945 | locus YDR150W, strain NUM1, stronger effect = lower value 1.02 | locus YDR159W, strain sac3, stronger effect = lower value 0.981 | locus YDR162C, strain NBP2, stronger effect = lower value 1.03 | locus YDR195W, strain ref2 0.961 | locus YDR297W, strain sur2, stronger effect = lower value 0.976 | locus YDR318W, strain mcm21, stronger effect = lower value 1.01 | locus YDR334W, strain swr1, stronger effect = lower value 0.961 | locus YDR335W, strain msn5, stronger effect = lower value 0.948 | locus YDR388W, stronger effect = lower value 1 | locus YDR392W, strain spt3, stronger effect = lower value 0.888 | locus YDR502C, strain sam2, stronger effect = lower value 1.01 | locus YEL003W, strain gim4, stronger effect = lower value 0.98 | locus YEL037C, strain rad23, stronger effect = lower value 0.979 | locus YEL061C, strain CIN8 (second series), stronger effect = lower value 0.97 | locus YEL061C, strain CIN8, stronger effect = lower value 1.01 | locus YER015W, strain faa2, stronger effect = lower value 0.961 | locus YER016W, strain bim1, stronger effect = lower value 0.955 | locus YER110C, stronger effect = lower value 0.991 | locus YER111C, strain swi4, stronger effect = lower value 0.96 | locus YER155C, strain BEM2 (second series), stronger effect = lower value 1.03 | locus YER155C, strain BEM2, stronger effect = lower value 1 | locus YER167W, strain BCK2, stronger effect = lower value 1.01 | locus YFR010W, strain ubp6, stronger effect = lower value 0.996 | locus YGL078C, strain dbp3, stronger effect = lower value 0.999 | locus YGL086W, strain mad1, stronger effect = lower value 1 | locus YGL167C, strain pmr1, stronger effect = lower value 0.987 | locus YGL173C, strain kem1, stronger effect = lower value 0.984 | locus YGL227W, strain vid30, stronger effect = lower value 0.974 | locus YGL240W, strain doc1, stronger effect = lower value 0.991 | locus YGL248W, strain PDE1, stronger effect = lower value 1.02 | locus YGL253W, strain hxk2, stronger effect = lower value 0.944 | locus YGR135W, strain pre9, stronger effect = lower value 1.01 | locus YGR229C, strain SMI1, stronger effect = lower value 1.03 | locus YGR252W, strain gcn5, stronger effect = lower value 1.03 | locus YHR013C, strain ard1, stronger effect = lower value 0.938 | locus YHR027C, strain rpn1, stronger effect = lower value 0.97 | locus YHR030C, strain SLT2, stronger effect = lower value 1.01 and 1.03 | locus YHR079C, strain IRE1 (second series), stronger effect = lower value 1 | locus YHR079C, strain IRE1, stronger effect = lower value 1.03 | locus YHR094C, strain hxt1, stronger effect = lower value 0.994 | locus YHR129C, strain ARP1, stronger effect = lower value 1.01 | locus YHR142W, strain chs7, stronger effect = lower value 0.924 | locus YHR200W, strain rpn10, stronger effect = lower value 1 | locus YIL066C, strain RNR3, stronger effect = lower value 1.03 | locus YIL073C, strain SPO22, stronger effect = lower value 1.04 | locus YIL125W, strain kgd1, stronger effect = lower value 1 | locus YIR030C, strain dcg1, stronger effect = lower value 1.01 | locus YJL092W, strain hpr5, stronger effect = lower value 0.973 | locus YJL095W, strain BCK1 (second series), stronger effect = lower value 0.989 | locus YJL095W, strain BCK1, stronger effect = lower value 1.01 and 1.04 | locus YJL115W, strain asf1, stronger effect = lower value 0.94 | locus YJL129C, strain trk1, stronger effect = lower value 0.913 | locus YJL134W, strain LCB3, stronger effect = lower value 1.01 | locus YJL154C, strain vps35, stronger effect = lower value 0.97 | locus YJL164C, strain tpk1, stronger effect = lower value 0.977 | locus YJL166W, strain qcr8, stronger effect = lower value 0.998 | locus YJL168C, strain set2, stronger effect = lower value 1 | locus YJL187C, strain SWE1 (second series), stronger effect = lower value 1 | locus YJL187C, strain SWE1, stronger effect = lower value 0.988
